SARS PLpro yeast – SARS-CoV PLP inhibition in yeast. S. cerevisiae expressing SARS-CoV PLpro, growth rescue. Potency, µM (doses to about 32.9 µM), for inactives: at the highest dose activity, positive = growth rescue, actives largely listed as activators. actives 0.19% (n = 330,000). AID 485353; calls by dose curve; note: 0% is about no effect; nearly all actives have a fitted effect of over 55% in size
Sm TGR inh – blocks Schistosoma mansoni thioredoxin glutathione reductase; purified TGR, DTNB reduction, TNB absorbance 405 nm; Potency, µM (titrated, usually from 114 µM), for the others: top-dose activity change, negative = inhibition, most hits filed as inhibitors; actives 3% (n = 360,000); note: % is set by controls: 0 for no effect and ±100 for the full control effect; nearly all actives have a fitted effect of over 60% in size
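First, TGR (20 nM dispensed) and NADPH were mixed with compound. Second, a 15 min room-temperature incubation followed. Third, further NADPH and then DTNB were added to start the reaction. Finally, TNB absorbance was monitored kinetically.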
Pf growth 48h – P. falciparum growth inhibition at 48 hours (one generation); P. falciparum luciferase growth in erythrocytes, 48 h; Potency, µM (top dose mostly 28.7 µM), inactives show at the highest dose activity change, negative = inhibition, usual class: inhibitors; actives 5.9% (n = 310,000); note: % is set by controls: 0 for no effect and ±100 for the full control effect
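Erythrocytes infected with P. falciparum carrying an integrated firefly luciferase reporter (2% hematocrit, 0.1% parasitemia final) were exposed to compounds in RPMI 1640 with 0.5% Albumax at 37 C, 5% CO2. Growth inhibition was scored as reduced luminescence.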
Pf growth 96h – P. falciparum growth inhibition at 96 hour, primary screen for plastid delayed-death inhibitors | AID 504834 | actives 6.9% (n = 320,000) | P. falciparum luciferase reporter growth, 96 h | Potency, µM (top dose mostly 28.7 µM), without a hit: top-dose activity change, negative = inhibition, usual class: inhibitors; note: % is set by controls: 0 for no effect and ±100 for the full control effect
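Luminescence readout: decreased luciferase signal marks inhibited growth of reporter-expressing P. falciparum in infected red cells (2% hematocrit, 0.05% parasitemia final), exposed to compound two generations (96 h, 37 C, 5% CO2).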
The depositor's hits bear a star; [ ] = another dose, or the depositor's remark. Rows were chosen to be rich in hits. Some 12% of all compounds tested hit in one or more screens of this group. Unless noted, calls come from the whole dose curve; as a rule, active = well fitted curve in the direction sought with a large enough effect; inconclusive = small, poorly fitted or top-dose-only effect, or another doubt; inactive = no such curve, though single readings can be large; an effect the other way counts as inactive or inconclusive. Potency is the fitted concentration of half-maximal effect.

For CCn1ccnc1CN1CCN(CCC(C)C)C(CCO)C1 (configuration not stated) the results were SARS PLpro yeast 0%, Sm TGR inh 7%, Pf growth 48h 4% and Pf growth 96h 12µM*.
CN(CC(=O)N1CCCCC1)S(=O)(=O)c1cccc2nsnc12 was read as SARS PLpro yeast 0%, Sm TGR inh 3%, Pf growth 48h inconclusive and Pf growth 96h inconclusive.
`COc1ccc(-c2csc(/C(C#N)=C\c3ccc(O)c([N+](=O)[O-])c3)n2)cc1OC` gave SARS PLpro yeast 3%, Sm TGR inh -7%, Pf growth 48h 8.3µM* and Pf growth 96h inconclusive.
For CCc1ccc(N(C(=O)CCC(=O)Nc2cc(C)on2)C(C(=O)NC(C)(C)C)c2ccc(OC)cc2)cc1 (configuration not stated) the results were SARS PLpro yeast 0%, Sm TGR inh -1%, Pf growth 48h 2.1µM* and Pf growth 96h 12%.
For CC1=CS/C(=C(/C#N)C(=O)NCc2ccco2)N1c1ccccc1 the results were SARS PLpro yeast 4%, Sm TGR inh -10% and Pf growth 96h -17%.
Cc1cccc(N(C)C(=O)CCS(=O)(=O)c2ccc3c(c2)n(C)c(=O)c(=O)n3C)c1 was read as Sm TGR inh 9%.
Screening COc1ccc2cc(CN(Cc3ccco3)Cc3nnnn3C3CCCCC3)c(=O)[nH]c2c1 returned SARS PLpro yeast -9%, Sm TGR inh -32%, Pf growth 48h inconclusive and Pf growth 96h 8%.
CCOC(=O)C1=C(CS(=O)(=O)c2ccccc2)NC(=O)NC1c1cc(OC)c(O)c(OC)c1 (configuration not stated) was read as SARS PLpro yeast 6%, Sm TGR inh 6%, Pf growth 48h 17% and Pf growth 96h 2.6µM*.
`C/C(=N/NC(=O)c1ccc(C)s1)c1cccc(NC(=O)c2ccoc2C)c1` gave SARS PLpro yeast -8%, Sm TGR inh inconclusive, Pf growth 48h 5% and Pf growth 96h -10%.
For CCC(C)(C)NC(=O)C(c1ccc(OC)cc1)N(C(=O)CCC(=O)Nc1cc(C)on1)C(C)(C)C (configuration not stated) the results were SARS PLpro yeast 3%, Sm TGR inh 8%, Pf growth 48h inconclusive and Pf growth 96h 12µM*.
For C=CCOC(=O)C1=C(C)NC(=O)NC1c1ccc(N(C)C)cc1 (configuration not stated) the results were SARS PLpro yeast 1%, Sm TGR inh 45µM*, Pf growth 48h 43% and Pf growth 96h inconclusive.
For NC(=O)c1cccc(C[C@H](C(=O)O)N2C(=O)c3ccc(C(=O)O)cc3C2=O)c1 the results were SARS PLpro yeast 2%, Sm TGR inh -6%, Pf growth 48h inconclusive and Pf growth 96h 20%.
`COc1cc2c(cc1NC(=O)CSc1nnc(Cc3cccs3)n1Cc1ccco1)oc1ccccc12` gave SARS PLpro yeast 19%[6.58 µM], Sm TGR inh -17% and Pf growth 96h inconclusive.
O=C(CCS(=O)(=O)c1ccc(Br)cc1)NCc1ccc(F)cc1 was read as SARS PLpro yeast 1%, Sm TGR inh 5%, Pf growth 48h 41% and Pf growth 96h 10µM*.
Screening COc1ccc(-c2cc(C3CCN(C(=O)OC(C)(C)C)CC3)[nH]n2)cc1 returned SARS PLpro yeast -1%, Sm TGR inh -1%, Pf growth 48h inconclusive and Pf growth 96h inconclusive.
CCCC(=O)Nc1c2c(nn1-c1ccccc1)CSC2 was read as SARS PLpro yeast -2%, Sm TGR inh 1%, Pf growth 48h -2% and Pf growth 96h 21%.
Screening Cc1ccc(-c2cc(C)nc3ncnn23)cc1 returned SARS PLpro yeast 0%, Sm TGR inh -27% and Pf growth 96h 12µM*.
Screening CCCOc1ccc(C(=O)Nc2ccc(S(=O)(=O)NC3=NCCCCC3)cc2)cc1 returned SARS PLpro yeast 7%, Sm TGR inh 5%, Pf growth 48h 5.9µM* and Pf growth 96h 10µM*.
For Cc1nc(CC(C)C)cc(C(=O)N2CCCC(CNS(=O)(=O)c3cccs3)C2)n1 (configuration not stated) the results were SARS PLpro yeast 0%, Sm TGR inh -31%, Pf growth 48h 18% and Pf growth 96h 8.3µM*.
For Cn1c(=O)n(C/C=C/c2ccccc2)c(=O)c2c1nc1n2CCN1c1ccc(F)cc1 the results were Sm TGR inh -1%.
For COc1ccccc1CNS(=O)(=O)c1cc(-c2cc(C)no2)ccc1C the results were Sm TGR inh 0%.
Screening O=S(=O)(/N=C(/Nc1cccc2ccccc12)c1ccccc1)c1ccccc1 returned SARS PLpro yeast -2%, Sm TGR inh 6%, Pf growth 48h inconclusive and Pf growth 96h 155%.
`O=S(=O)(c1ccc(Cl)cc1)c1nc(-c2cccs2)oc1N1CCCCC1` gave Sm TGR inh -33%.
Screening CCCCc1cc(=O)oc2cc(C)cc(OCC(=O)Nc3ccccn3)c12 returned SARS PLpro yeast -8%, Sm TGR inh -1%, Pf growth 48h 4.1µM* and Pf growth 96h inconclusive.
O=[N+]([O-])c1ccc(O)c(/C=N/Nc2ccc(Cl)nn2)c1 was read as SARS PLpro yeast 0%, Sm TGR inh 0%, Pf growth 48h 0.41µM* and Pf growth 96h 0.37µM*.
Screening COc1cc(-n2c(=O)c3ccccc3n(CC(=O)OCc3ccccc3)c2=O)cc(OC)c1OC returned SARS PLpro yeast -1%, Sm TGR inh -8%, Pf growth 48h 10% and Pf growth 96h 9.3µM*.
For COC(=O)c1c(NC(=O)CCCOc2cccc(C)c2)sc2c1C(C(=O)OC)CC2 (configuration not stated) the results were Sm TGR inh -8%.
Cn1c(SCc2cccc(F)c2)nc2c([nH]c3ccccc32)c1=O was read as Sm TGR inh 1%.
For CCc1nnc(NC(=O)/C=C/c2ccco2)s1 the results were SARS PLpro yeast 1%, Sm TGR inh 40µM*, Pf growth 48h 89% and Pf growth 96h 86%.
Screening CS(=O)(=O)Nc1ccc(C2=NN(C(=O)CCCC(=O)O)C(c3cccs3)C2)cc1 (configuration not stated) returned SARS PLpro yeast 1%, Sm TGR inh -13%, Pf growth 48h -16% and Pf growth 96h 1.9µM*.
For Cc1ccc(C)c(NC(=O)c2cc(=O)c3ccccc3o2)c1 the results were SARS PLpro yeast -37%, Sm TGR inh -3%, Pf growth 48h 117% and Pf growth 96h 13µM*.
For O=C(COC(=O)c1n[nH]c2ccccc12)NCCc1ccccc1 the results were SARS PLpro yeast 3%.
For O=C1NC(=O)C(=Cc2ccc(-c3cc(Cl)ccc3[N+](=O)[O-])o2)C(=O)N1 the results were SARS PLpro yeast 1%, Sm TGR inh 32µM*, Pf growth 48h 13% and Pf growth 96h -11%.
CCC(C)(C)n1nnnc1CN(Cc1ccco1)Cc1cc2cc3c(cc2[nH]c1=O)OCO3 was read as SARS PLpro yeast 1%, Sm TGR inh 0%, Pf growth 48h inconclusive and Pf growth 96h 6%.
O=C(Nc1ccc(Cl)c(Cl)c1)Nc1ccc(Br)cc1F was read as SARS PLpro yeast -75%, Sm TGR inh 0%, Pf growth 48h inconclusive and Pf growth 96h 4.7µM*.

Bioassay records (PubChem BioAssay)
